From PubChem
Bead autofluor – counter-screen for toxin protease inhibitors: compound fluorescence | fluorescence intensity (test concentration not listed) | 360,000 compounds, 3.1% hits | compound autofluorescence counterscreen, microsphere flow cytometry; hits give high values; in the data active = fluorescence intensity above about 16000; inconclusive = no clear call, values can overlap the other calls
BoNT F protease – blocks Botulinum neurotoxin F light chain protease | Multiplex microsphere protease cleavage assay, flow cytometry | 360,000 compounds, 0.22% hits | inhibition, % at 10 µM; in the data active = inhibition above about 35%, passing the limit was not always enough; inconclusive = no clear call, values can overlap the other calls; note: plate controls were buffer without enzyme for full effect and enzyme alone for no effect
SARS 3CLpro inh – SARS-CoV 3CLpro protease inhibition | P0C6X7 | recombinant SARS-CoV 3CLpro, quenched FRET peptide cleavage | inhibition, % at 6 µM | 290,000 compounds, 0.14% hits | AID 1706; in the data active = inhibition above about 12%
BoNT A protease – blocks Botulinum neurotoxin A light chain protease; multiplex microsphere protease substrate cleavage, flow cytometry; inhibition, % at 10 µM; 360,000 compounds, 0.17% hits; AID 588499; in the data active = inhibition above about 30%; inconclusive = no clear call, values can overlap the other calls; note: plate controls were buffer without enzyme for full effect and enzyme alone for no effect
Anthrax LF inh2 – anthrax lethal factor protease inhibition | P15917 | multiplex microsphere protease cleavage assay, LF | inhibition, % at 10 µM | AID 588501 | 360,000 compounds, 0.12% hits; in the data active = inhibition above about 30%; inconclusive = no clear call, values can overlap the other calls; note: plate controls were buffer without enzyme for full effect and enzyme alone for no effect
BoNTA LC inh 1 – blocks botulinum neurotoxin A light chain protease. shares compounds with BoNT F protease. multiplex microsphere protease assay, flow cytometry. inhibition, % at 10 µM. 720 compounds, 3% hits; in the data active = inhibition above about 32%
BoNTF LC inh 1 – blocks botulinum neurotoxin F light chain protease. shares compounds with BoNT F protease. multiplex microsphere protease cleavage assay, flow cytometry. inhibition, % at 10 µM. 720 tested, under 10 active; call rule not given here
LF protease CP1 – Bacillus anthracis lethal factor protease inhibition | shares compounds with BoNT F protease | AID 602142 | multiplex microsphere protease cleavage assay, LF | inhibition, % at 10 µM | 720 tested, under 10 active; call rule not given here
BoNT-A LC CP2 – blocks botulinum neurotoxin A light chain protease; inhibition, % at 10 µM; multiplex microsphere protease cleavage assay, flow cytometry; 150 compounds, 10% hits; shares compounds with BoNT A protease; in the data active = inhibition above about 24%
LF protease CP2 – blocks anthrax lethal factor protease. shares compounds with BoNT A protease. multiplex microsphere protease cleavage assay. inhibition, % at 10 µM. 150 compounds, 7% hits
BoNTF LC inh 2 – blocks botulinum neurotoxin F light chain protease. shares compounds with BoNT A protease. multiplex microsphere protease cleavage assay, flow cytometry. inhibition, % at 10 µM. 150 compounds, 7% hits. AID 602336
An asterisk follows results filed as active; ? = inconclusive; / = no result shown. In the library only some 3.5% were active in any assay of this set; here they are far more common. Cut-off read from the data, not from the text of the source, unless noted: active = inhibition above about 25%; inactive = the rest.

SMILES	Bead autofluor	BoNT F protease	SARS 3CLpro inh	BoNT A protease	Anthrax LF inh2	BoNTA LC inh 1	BoNTF LC inh 1	LF protease CP1	others
Cc1nc(SCC(=O)CC(=O)OC(C)C)c(C#N)c(C)c1C	9811	-13.0	3.0	-1.5	-11.3	/	/	/
CCn1nc(-c2ccccc2)c2nc3ccccc3nc21	3801	38.0*	-9.6	66.9*	42.8*	22.0	2.4	10.3
CCn1c(=O)n(CC)c2cc(S(N)(=O)=O)c(C)cc21	7485	44.0*	2.5	8.2	7.1	0.6	-3.3	-2.6
CC(C)(C)NNC(=S)Nc1cccc(F)c1	4021	?	1.7	-6.7	-12.6	/	/	/
CC(=O)C1C(c2ccc(F)cc2)c2c(noc2C)CC1(C)O (centres undefined)	4546	37.0*	1.6	-2.8	-6.0	-0.1	0.9	3.0
COc1ccc(C2=NN(C(=O)CN3CCCC3)C(c3ccc(OC)cc3)C2)cc1 (centres undefined)	4751	56.8*	-0.4	2.5	33.6*	-1.4	-6.7	-1.4
CCOc1ccc(C(=O)N(CN2CCCC2=O)c2cccc(Cl)c2)cc1	4259	-3.3	-0.2	-0.3	1.7	/	/	/
O=C(NC1CS(=O)(=O)CC1NCc1ccccc1)c1ccccc1 (centres undefined)	8686	72.4*	4.1	4.9	5.2	0.5	-3.8	-0.4
O=S(=O)(c1ccc(Cl)cc1)N1CCN(c2ccccn2)CC1	3973	47.7*	0.2	-3.1	-6.3	1.0	-3.8	-6.3
COc1ccc(-c2cc3c(c4c2ccn4C)C2CCC3C2)cc1 (centres undefined)	3998	-22.5	/	14.0	-1.7	/	/	/	BoNT-A LC CP2=2.0;LF protease CP2=2.9;BoNTF LC inh 2=2.7
O=C(COC(=O)c1ccccn1)Nc1nccs1	3739	-16.6	1.1	-0.7	-11.5	/	/	/
Cc1ccccc1Cn1c(=O)n(CCCC(=O)NCc2ccco2)c(=O)c2sccc21	3128	1.9	-1.3	-0.2	-1.3	/	/	/
O=C(NC12CC3CC(CC(C3)C1)C2)C1=COCCO1	3329	-2.5	2.8	-0.6	-8.1	/	/	/
CC(=O)c1ccc(NS(=O)(=O)c2cccc(C(=O)Nc3ccccc3C(=O)O)c2)cc1	3368	-4.6	7.2	3.8	-2.1	-0.4	-0.7	6.2
Cc1cc(C)c2cc(CN(CCN3CCCC3)C(=O)Nc3ccc(F)cc3)c(=O)[nH]c2c1	10627	61.8*	-3.7	3.4	6.3	-4.6	-11.3	-2.0
CC(=O)N1N=C(c2ccccc2)CC1c1cccc([N+](=O)[O-])c1 (centres undefined)	3748	41.9*	0.2	2.3	-10.4	-0.5	-1.0	-4.6
O=C(CCSc1ccccn1)Nc1ccc(Br)cc1	2146	47.2*	-2.1	4.4	0.3	-0.6	-7.4	-0.3
CCOc1ccccc1NC(=O)c1ccc(S(=O)(=O)N(C)C)cc1	?	4.0	0.8	0.5	38.6*	0.0	-4.0	-1.2
COc1ccc2cc(CN(Cc3cccnc3)Cc3nnnn3Cc3ccccc3)c(=O)[nH]c2c1	/	/	-2.0	/	/	/	/	/
CC(C)c1ccc(OCC(=O)Nc2ccncc2)cc1	3498	42.8*	-3.6	1.1	14.8	-1.5	-1.4	4.9
O=C(Cc1cccs1)Nc1ccccc1-c1nc2ccccc2[nH]1	/	/	-2.9	/	/	/	/	/
Clc1ccccc1N1CCN(Cc2ccco2)CC1	3623	50.3*	3.1	2.0	17.1	-1.2	-3.0	-2.3
O=C(CN1CCN(Cc2ccccc2)CC1)c1ccccc1	3433	-3.6	-0.3	0.1	-1.5	/	/	/
O=C(NCc1ccccc1)c1noc2c1CCCC2	5510	35.2*	-1.8	4.7	4.6	0.4	-5.6	1.9
CS(=O)(=O)N1CCc2cc(C(=O)Nc3ccc(O)cc3)ccc21	4162	55.7*	1.9	1.2	-8.7	-0.2	-7.3	-2.6
SMILES	Bead autofluor	BoNT F protease	SARS 3CLpro inh	BoNT A protease	Anthrax LF inh2	BoNTA LC inh 1	BoNTF LC inh 1	LF protease CP1	others
Cc1cccc(N(CC(=O)N2CCCCCC2)S(C)(=O)=O)c1C	3213	36.3*	5.8	-2.1	-23.7	0.5	2.0	6.2
COc1ccc(-n2c(=O)cc(N3CCCCCC3)[nH]c2=O)cc1	10048	-0.3	-2.2	0.2	-0.7	/	/	/
CCCNC(=O)c1ccccc1NC(=O)c1ccccc1N(C)S(=O)(=O)c1ccc(C)cc1	12100	38.3*	0.5	-1.4	1.4	-0.6	-0.7	-0.8
CCOC(=O)C1CCN(CC(=O)c2c(C)n(C)c3ccc(OC)cc23)CC1	3128	38.6*	-1.2	-2.3	-11.0	2.0	1.8	3.1
CCCCCC(C(=O)O)C(C)CC(=O)NC1CCCCC1 (centres undefined)	5113	-7.1	2.5	-0.8	2.8	/	/	/
O=C(c1cc(-c2ccccc2)nc2ccccc12)N1CCN(c2ccccn2)CC1	3601	3.5	-2.9	-0.9	1.5	/	/	/
Cc1cc(C)c2cc(C(c3nnnn3C3CCCC3)N3CCOCC3)c(=O)[nH]c2c1 (centres undefined)	9576	7.8	-0.1	0.8	-6.6	1.1	-4.2	1.6
Cc1ccccc1-c1nnc(SCC(=O)Nc2c(C)n(C)n(-c3ccccc3)c2=O)o1	4230	-6.0	-3.2	-0.3	-13.7	/	/	/
COc1ccc(S(=O)(=O)NCC2CCCO2)cc1Cl (centres undefined)	2925	35.4*	0.4	-1.3	-11.8	-0.9	-3.5	-1.7
CCC(=NCc1ccco1)c1c(O)n(C2CCCCC2)c(=O)[nH]c1=O	9369	10.3	-1.1	2.0	9.9	/	/	/
CCOc1ccccc1NC(=O)/C=C/c1ccccc1[N+](=O)[O-]	2490	2.9	-0.5	0.5	0.1	/	/	/
CS(=O)(=O)N1N=C(c2ccccc2)CC1c1ccc2nccnc2c1 (centres undefined)	10220	9.5	2.8	3.3	1.3	/	/	/
Cc1nn2c(c1-c1ccccc1)NC1=C(C(=O)CCC1)C2c1ccccc1 (centres undefined)	12476	35.7*	-2.3	28.4	3.1	-0.4	-3.5	1.5
Cc1cnc(C(=O)Nc2ccc(S(=O)(=O)N(C(C)C)C(C)C)cc2)cn1	3900	9.1	1.2	0.6	2.7	/	/	/
COC(=O)CC1NCCNC1=O (centres undefined)	9025	3.9	3.3	0.7	-8.1	/	/	/
CC1(C)CC(NC(=O)COc2ccc([N+](=O)[O-])cc2)CC(C)(C)N1	3823	-0.5	-1.8	-1.3	-0.5	/	/	/
